ERAP1 HTS inh: human ERAP1 aminopeptidase inhibitors, primary screen, biochemical, single point, plate reader; inhibition, % at 10.7 µM; recombinant ERAP1, Leu-AMC fluorescence, 60 min; AID 652197, 2013; 340,000 compounds, 0.15% hits;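 active means mean replicate inhibition of at least 30%, or all replicates individually reaching that 30% level; inactive means mean below 30% and not every replicate reaching it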;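 further: 0% = neutral control wells and 100% = L-leucinethiol positive control wells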
Target sequence (Q9NZ08 whole entry, looked up): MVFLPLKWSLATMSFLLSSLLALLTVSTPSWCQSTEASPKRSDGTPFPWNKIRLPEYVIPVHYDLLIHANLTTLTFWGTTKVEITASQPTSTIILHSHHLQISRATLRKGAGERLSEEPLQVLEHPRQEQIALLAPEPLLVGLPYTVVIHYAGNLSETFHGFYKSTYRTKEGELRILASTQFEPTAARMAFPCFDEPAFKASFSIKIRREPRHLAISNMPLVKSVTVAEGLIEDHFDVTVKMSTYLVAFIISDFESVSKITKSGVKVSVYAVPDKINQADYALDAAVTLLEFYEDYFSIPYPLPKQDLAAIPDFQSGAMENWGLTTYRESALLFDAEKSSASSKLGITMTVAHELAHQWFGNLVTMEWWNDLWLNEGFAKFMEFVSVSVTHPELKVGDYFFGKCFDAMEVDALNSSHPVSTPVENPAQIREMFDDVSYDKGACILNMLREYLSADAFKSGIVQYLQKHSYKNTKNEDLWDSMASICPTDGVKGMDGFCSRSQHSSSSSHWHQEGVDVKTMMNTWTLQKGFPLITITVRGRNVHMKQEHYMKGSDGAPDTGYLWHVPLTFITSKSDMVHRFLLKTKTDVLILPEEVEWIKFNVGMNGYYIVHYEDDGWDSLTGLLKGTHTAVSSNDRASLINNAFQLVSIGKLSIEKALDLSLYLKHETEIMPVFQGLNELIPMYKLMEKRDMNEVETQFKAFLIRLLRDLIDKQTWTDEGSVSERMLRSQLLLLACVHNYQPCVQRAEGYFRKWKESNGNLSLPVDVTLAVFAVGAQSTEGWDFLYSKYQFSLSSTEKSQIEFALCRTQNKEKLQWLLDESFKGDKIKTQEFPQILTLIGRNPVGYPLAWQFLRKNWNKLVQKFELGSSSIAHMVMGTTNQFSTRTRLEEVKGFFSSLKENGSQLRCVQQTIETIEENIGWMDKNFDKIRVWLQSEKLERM
DENV2 CPE rescue: inhibitors of DENV2 cytopathic effect, primary screen, cell-based, plate reader, single concentration | DENV2-infected cells, cytopathic effect rescue | CPE inhibition, % at 9.99 µM | 350,000 compounds, 1.7% hits; in the data active means CPE inhibition above about 20%, passing the limit was not always enough; tested in BHK-21 cells;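 further: 0% = median of neutral control wells and 100% = median of positive control wells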
FGF22 binding: binders of human FGF22 protein, primary screen, FGF22 synaptogenesis inhibitor project, biophysical, thermal shift, single point. Fibroblast growth factor 22 (Homo sapiens), Q9HCT0. recombinant FGF22 thermal shift, SYPRO orange fluorescence; percent of sucrose octasulfate shift, DMSO zero. activity (Tm shift, normalised), % at 9.99 µM. 340,000 compounds, 1.5% hits. AID 651658, 2012;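 active means mean Tm shift, scaled 0 neutral to 100 positive control, at about 1.3% or above, every replicate too, limit read from the data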
RAD52 inh: RAD52 DNA annealing inhibitors, primary screen, biochemical, FRET, single point, set 2; inhibition, % at 18.7 µM; 360,000 compounds, 0.46% hits; AID 651710, 2012; recombinant RAD52 DNA annealing, FRET fluorescence;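 active means every replicate showing at least 50% inhibition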
MLL AF4-AF9 inh: inhibitors of AF4 peptide binding to AF9, primary screen, biochemical, AlphaScreen, biotin-AF4 peptide, FLAG-AF9, single point | Protein AF-9 (Homo sapiens), P42568 | 350,000 compounds, 0.47% hits | inhibition, % at 10 µM;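 active means every replicate reaching a set inhibition limit, whatever the replicate mean, cut at about 25% in these data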;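 further: 0% = plate neutral control median and 100% = total signal loss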
Numbers without * were called inactive; ! = a repeat was not active. This is a sample that favours compounds with a hit; in the whole collection about 4% have one here.

What do the screens show for `COCC(=O)Nc1ccc2c(c1)C(=O)N(C)C[C@H](OC)[C@H](C)CN(C(=O)CC1CC1)[C@H](C)CO2`?
ERAP1 HTS inh: -2; DENV2 CPE rescue: 42*; FGF22 binding: 0; RAD52 inh: -14; MLL AF4-AF9 inh: -5

How did O=C(/C=C/c1ccc(Cl)c([N+](=O)[O-])c1)Nc1cccc(NC(=O)c2ccco2)c1 do in these assays?
ERAP1 HTS inh: -1; DENV2 CPE rescue: 1; FGF22 binding: 45*; RAD52 inh: -12; MLL AF4-AF9 inh: 2

What do the screens show for `CCN(C[C@H]1N[C@@](CC)(C(=O)OC)[C@H]2C(=O)N(C)C(=O)[C@@H]12)S(=O)(=O)c1ccc(OC)cc1`?
ERAP1 HTS inh: -2; DENV2 CPE rescue: 26*; FGF22 binding: 0; RAD52 inh: -10; MLL AF4-AF9 inh: -3

What do the screens show for `COc1cccc(/C=C/C(=O)OCC(=O)Nc2ccc(N3CCOCC3)cc2)c1OC`?
ERAP1 HTS inh: -1; DENV2 CPE rescue: -10; FGF22 binding: 44*; RAD52 inh: -3; MLL AF4-AF9 inh: 1

Results for C[C@H]1CCCCO[C@H](CN(C)C(=O)Nc2ccc(F)cc2)[C@@H](C)CN([C@@H](C)CO)C(=O)c2cc(NS(=O)(=O)c3ccccc3)ccc2O1 ?
ERAP1 HTS inh: -2; DENV2 CPE rescue: 53*; FGF22 binding: 0; RAD52 inh: 5; MLL AF4-AF9 inh: 4

What do the screens show for `CO[C@H]1CN(C)C(=O)c2ccc(NC(=O)c3cc(C)on3)cc2OC[C@@H](C)N(C)C[C@H]1C`?
ERAP1 HTS inh: 0; DENV2 CPE rescue: 6; FGF22 binding: 0; RAD52 inh: 2; MLL AF4-AF9 inh: -2

Results for COC(=O)c1ccc(NC(=O)Cc2ccc(F)cc2)cc1 ?
ERAP1 HTS inh: 0; DENV2 CPE rescue: 8; FGF22 binding: 0; RAD52 inh: -18; MLL AF4-AF9 inh: 0

How did CCC(=O)N1[C@H](C(=O)N2CCCCC2)[C@@H](CO)[C@@H]2Cn3c(ccc(-c4cccc(F)c4)c3=O)[C@@H]21 do in these assays?
ERAP1 HTS inh: 0; DENV2 CPE rescue: 15; RAD52 inh: -4; MLL AF4-AF9 inh: 0

Results for NC(c1csc(NC(=O)Nc2ccccc2)n1)C1CCCCC1 (stereo not drawn) ?
ERAP1 HTS inh: 1; DENV2 CPE rescue: 7; FGF22 binding: 0; RAD52 inh: -18; MLL AF4-AF9 inh: 8

What do the screens show for `C[C@@H]1CN([C@H](C)CO)C(=O)Cc2cc(NS(=O)(=O)c3ccc(Cl)cc3)ccc2O[C@H]1CN(C)C(=O)NC1CCCCC1`?
ERAP1 HTS inh: -2; DENV2 CPE rescue: 37*; FGF22 binding: 0; RAD52 inh: 15; MLL AF4-AF9 inh: -3

Results for O=C(Cc1ccccc1)N1CC(=O)N2[C@@H](CO)[C@H](c3ccc(C#Cc4ccccc4)cc3)[C@@H]2C1 ?
ERAP1 HTS inh: -2; DENV2 CPE rescue: 24*; RAD52 inh: -23; MLL AF4-AF9 inh: -8

Results for O=[N+]([O-])c1ccc(S(=O)Cc2ccccc2)c([N+](=O)[O-])c1 (stereo not drawn) ?
ERAP1 HTS inh: 0; DENV2 CPE rescue: 0; FGF22 binding: 0; RAD52 inh: -5; MLL AF4-AF9 inh: 0

Results for O=C(N[C@@H]1CC[C@H](CCn2cc(C3CCCCC3)nn2)O[C@@H]1CO)c1cccnc1 ?
ERAP1 HTS inh: 0; DENV2 CPE rescue: -2; FGF22 binding: 0; RAD52 inh: -1; MLL AF4-AF9 inh: 2

What do the screens show for `O=C(Cn1c(-c2ccccc2)c[n+]2ccsc12)c1ccc([N+](=O)[O-])cc1`?
ERAP1 HTS inh: 2; DENV2 CPE rescue: -1; FGF22 binding: 43*; RAD52 inh: -1; MLL AF4-AF9 inh: 1

How did C[C@@H]1CN([C@H](C)CO)S(=O)(=O)c2ccc(C#Cc3ccccc3)cc2O[C@H]1CN(C)S(C)(=O)=O do in these assays?
ERAP1 HTS inh: -2; DENV2 CPE rescue: 2; FGF22 binding: -1; RAD52 inh: -24; MLL AF4-AF9 inh: 0

Results for Cc1ccc(O)c(/C=N/NC(=O)c2[nH]ncc2Br)c1 ?
ERAP1 HTS inh: -2; DENV2 CPE rescue: -6; FGF22 binding: 0; RAD52 inh: -23; MLL AF4-AF9 inh: -8

Source: PubChem BioAssay
